Unmarked numbers belong to inactive results. Activity calls are given as the source filed them.

The results in this text go back to PubChem BioAssay.

This assay can be described thus: growth of efflux-deficient E. coli DRC39 – strain DRC39, OD650, 48 h, E. coli filamentation inducers, primary screen (AID 1179).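 Note: screen aims at cell division blockers that make cells filament.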 As to conditions: E. coli DRC39 delta-acrAB growth, higher = more signal, called active from +8 up or from −8 down.
For the compound `C=CCC(OC(C)=O)[C@@H]1[C@@H](N(Cc2ccc(-c3ccccc3)cc2)C(=O)Cc2ccc(OC)cc2)c2cc(OCCCO)ccc2N1C(=O)c1ccc2ccccc2n1` (stereo not given in full), the z-score is 0.644.

With `COc1ccc(C#Cc2ccc3c(c2)[C@]2(C(=O)N3)[C@H](C(=O)NC[C@H](O)c3ccccc3)[C@H]3C(=O)O[C@H](c4ccccc4)[C@H](c4ccccc4)N3[C@@H]2c2ccc(OCCO)cc2)cc1`, the z-score is -0.151.

As for `COCCOC(=O)N1C(=O)[C@@]2(c3cc(C#CC4(O)CCCCCC4)ccc31)[C@H](C(=O)N1CCCCCCC1)[C@H]1C(=O)O[C@H](c3ccccc3)[C@H](c3ccccc3)N1[C@@H]2c1ccccc1OCCO`, the z-score was -1.16.

As to `COC(=O)c1ccc(OC)c(/C=C\CC(OC(C)=O)c2ccccc2)c1` (stereo not given), the z-score is -0.396.

On to `Cc1ccc([C@H]2C(C(=O)O)=C[C@@H](C)N2S(=O)(=O)c2ccc(C)cc2)cc1`, for which the z-score was -0.444.

Turning to `NCCCCCCNC(=O)[C@H]1C[C@H]2C(=O)NCC(=O)N2[C@H]1c1cccc(OCCO)c1`, the z-score was 1.61.

For `COc1ccc(CCN2C(=O)[C@@]3(Cc4ccccc42)c2ccccc2C(=O)N(Cc2ccccc2Cl)[C@H]3c2ccc(CO)cc2)cc1`, the z-score is 0.353.

Turning to `C=CC[C@@H](OC(=O)Nc1ccc(OC)cc1)c1ccc(O)c2ccccc12`, the z-score is -0.473.

For `CC(C)C[C@@H]1NC(=O)[C@@H]2C[C@H](C(=O)NCCCCCC[N+](C)(C)C)[C@H](c3ccc(O)cc3)N2C1=O`, the z-score is 0.62.

`O=C1C=CC(=O)[C@@H]2CC(COc3ccccc3)=C3[C@@H](CCc4ccccc4)OB(O)C[C@@H]3[C@H]12`: the z-score is -0.422.

Regarding `CN(C)CCCCNC(=O)[C@H]1C[C@H]2C(=O)N[C@@H](Cc3ccccc3)C(=O)N2[C@H]1c1ccc(O)cc1`, the z-score is -0.855.

`CCCC[C@H]1OB(O)C[C@H]2C1=C(C)C[C@H]1C(=O)N(Cc3ccccc3)C(=O)[C@H]12`: the z-score is 0.452.

For the compound `C=C[C@@H](COC(C)=O)N(Cc1ccc([N+](=O)[O-])cc1)S(=O)(=O)c1ccc(Br)cc1`, the z-score was 0.469.

`COc1ccc([Si](C)(C)[C@@H]2[C@@H](CCn3cc([C@H](O)c4ccccc4)nn3)O[C@]3(C(=O)N(Cc4ccc(N5C(=O)c6cccc7cccc5c67)cc4)c4ccccc43)[C@H]2C)cc1`: the z-score is 0.453.

Consider `CC(C)(C)OC(=O)CC[C@@]1(C(=O)NCCN2CCOCC2)N=C(c2ccc(OCCCO)cc2)O[C@@H]1c1ccccc1`, for which the z-score is 1.32.

Take `O=C1O[C@@H](c2ccccc2)[C@@H](c2ccccc2)N2[C@@H](c3ccccc3OCCO)[C@]3(C(=O)Nc4ccc(C#CC5(O)CCCCCC5)cc43)[C@@H](C(=O)Nc3nc4ccccc4s3)[C@H]12`: the z-score was -1.19.

On to `COCCOC(=O)N1C(=O)[C@@]2(c3cc(C#CCNC(N)=O)ccc31)[C@H](c1ccc(OCCO)cc1)N1[C@H](c3ccccc3)[C@H](c3ccccc3)OC(=O)[C@H]1[C@@H]2C(=O)N1CCc2cc(OC)c(OC)cc2C1`, for which the z-score is 0.582.

`CCOC(=O)C[C@H]1[C@H](OC(=O)c2ccc(C(=O)c3ccccc3)cc2)[C@@H](NC(=O)C2CCCCC2)c2cc(OCCCO)ccc2N1C(=O)c1ccccc1`: the z-score was -0.549.

For `CC(C)=CCCC(C)=CC(O)C1C=CC2C(=O)N(c3ccccc3)C(=O)C2N1Nc1ccccc1` (stereo not given), the z-score was -0.927.

With `COC(=O)[C@@]1(Cc2ccc(OC)cc2)[C@H]2c3cc(C(=O)N4CCCC4)n(CCc4c[nH]c5cc(F)ccc45)c3C[C@H]2CN1C(=O)c1ccccc1`, the z-score is -0.141.

As for `Cc1ccc(F)cc1S(=O)(=O)N[C@@H]1CCN(Cc2ccc(-c3ccccc3)cc2)C1`, the z-score was -20 (active).

On to `COC(=O)[C@@]1(Cc2ccc(OC)cc2)[C@H]2c3cc(C(=O)N(C)C)n(Cc4c(OC)[nH]cc(C)c4=O)c3C[C@H]2CN1C(=O)c1ccccc1`, for which the z-score is 0.574.

In the case of `[N-]=[N+]=Nc1ccccc1[C@H]1OC(c2ccc(OCCCO)cc2)=N[C@@]1(CCS(=O)(=O)c1ccccc1)C(=O)O`, the z-score is 0.499.

For `COC(=O)c1ccc(C(O)C2C=CC3C(=O)N(C)C(=O)C3N2NC(=O)OC(C)(C)C)o1` (stereo not given), the z-score was -0.757.

`CC=CC(O)C1C=CC2C(=O)N(c3ccccc3)C(=O)C2N1Nc1ccc(C(C)C)cc1` (stereo not given): the z-score was -1.02.

As for `O=C1C[C@@](C(=O)NC2CC2)(c2ccc([N+](=O)[O-])cc2)[C@@H](c2ccc(CO)cc2)N1CC12CC3CC(CC(C3)C1)C2`, the z-score is 0.466.

`COc1ccc(C(O)C2C=CC3C(=O)N(C)C(=O)C3N2Nc2ccccc2)cc1OCc1ccccc1` (stereo not given): the z-score was -1.05.

On to `[N-]=[N+]=NCc1ccccc1C[C@@]1(C(=O)N2CCOCC2)N=C(c2ccc(OCCCO)cc2)O[C@@H]1c1ccccc1CN=[N+]=[N-]`, for which the z-score is 1.06.

For `CN1C(=O)C2C=CC(C(O)c3ccccn3)N(Nc3ccccc3)C2C1=O` (stereo not given), the z-score is -0.387.

Consider `COc1ccc(C#Cc2ccc3c(c2)[C@]2(C(=O)N3)[C@H](c3ccc(O)cc3)N3[C@H](c4ccccc4)[C@H](c4ccccc4)OC(=O)[C@H]3[C@@H]2C(=O)N2CCCCCCC2)cc1`, for which the z-score is -0.469.

For `O=C1OCCC=C[C@H]2OC34C=CCN(Cc5ccccc5)C(=O)[C@H]3N(CCCCCO)C(=O)[C@@H]4C12` (stereo not given in full), the z-score is 0.927.

Turning to `COC(=O)C(CC#Cc1ccc2c(c1)[C@]1(C(=O)N2)[C@H](C(=O)NC[C@H](O)c2ccccc2)[C@H]2C(=O)O[C@H](c3ccccc3)[C@H](c3ccccc3)N2[C@@H]1c1ccc(OCCO)cc1)C(=O)OC`, the z-score was 0.335.

For the compound `COCCOC(=O)N1C(=O)[C@@]2(c3cc(C#CCNC(N)=O)ccc31)[C@H](c1ccc(O)cc1)N1[C@H](c3ccccc3)[C@H](c3ccccc3)OC(=O)[C@H]1[C@@H]2C(=O)NC[C@H](O)c1ccccc1`, the z-score is 0.193.

For `COC(=O)[C@@]1(Cc2ccccc2)[C@H]2c3cc(C(=O)N4CCCC4)n(Cc4ccc(C)o4)c3C[C@H]2CN1C(=O)c1ccccc1`, the z-score was -0.471.

For `COCC(=C=CC[C@H](O)c1ccc(OCCO)cc1)C[C@H](O)c1cc(Cl)cc(Cl)c1O`, the z-score is 1.27.
